This is an account of results in PubChem BioAssay (NCI).

Each structure is given as a SMILES string. Compounds without any hit were thinned out: in the full panel of roughly 83,000, 20% have a hit.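 48-hour exposure, single concentration, 96-well plates; percent growth endpoint where 0 means no net growth. Active: below 10.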 Values without a mark were called inactive. Active and inactive are the calls of the source.

Test systems include HCT-15 colon; HT29 colon; SNB-75 CNS; SNB-19 CNS; U251 CNS; PC-3 prostate; UACC-62 melanoma; LOX IMVI melanoma; SK-MEL-28 melanoma; SK-MEL-2 melanoma; EKVX NSCLC; SN12C renal; UO-31 renal; TK-10 renal; ACHN renal; CAKI-1 renal; A498 renal; CCRF-CEM leukemia; MOLT-4 leukemia; SK-MEL-5 melanoma.
Assay in all cases: NCI-60 one-dose screen, 48 h (100 = growth as untreated, 0 = no growth, -100 = all killed)
Conditions in all cases: 10 µM unless noted

As to `COc1cc(C2CC(=O)Nc3c2ccc2ccccc32)cc(Br)c1OC` (stereo not given), the growth in the assay on HCT-15 colon is 27.9%; with HT29 colon, -6.29% (active); in the assay on SNB-75 CNS, -18.6% (active); in the assay on SNB-19 CNS it was 39%; with U251 CNS it was 18.6%; in the assay with PC-3 prostate, 15.2%. In addition, the growth with UACC-62 melanoma was 12.1%; in the assay on LOX IMVI melanoma it was 25.1%; in the assay on SK-MEL-28 melanoma, 43.6%; in the assay on SK-MEL-2 melanoma, 8.51% (active); in the assay with EKVX NSCLC, 38.9%; in the assay on SN12C renal, 50.2%. The growth was 27.2% with UO-31 renal; 34.4% in the assay on TK-10 renal; 45.9% in the assay with ACHN renal; 27.1% with CAKI-1 renal; 7.93% (active) in the assay on A498 renal; -25.7% (active) in the assay with CCRF-CEM leukemia. In the assay on MOLT-4 leukemia, the growth is 10.6%.
`COc1ccc(Nc2[nH]n(C3=Nc4ccccc4Sc4ccccc43)c(=O)c2C#N)cc1`: the growth was 49.3% with HCT-15 colon; 68.7% with HT29 colon; 67.3% with SNB-75 CNS; 73.5% with SNB-19 CNS; 67% with U251 CNS; 41.4% with PC-3 prostate. The growth in the assay with UACC-62 melanoma is 32.8%; in the assay with LOX IMVI melanoma, 54.6%; in the assay on SK-MEL-28 melanoma it was 64.7%; in the assay with SK-MEL-2 melanoma, 59.4%; in the assay on SN12C renal it was 50.1%; in the assay with UO-31 renal, 35.6%. Also, the growth was 65.9% with TK-10 renal, 40.3% with ACHN renal, 50.2% in the assay on CCRF-CEM leukemia and 46.5% in the assay with MOLT-4 leukemia.
Take `NC(=O)c1cc(I)ccc1NC(=O)COc1ccccc1`: the growth is 20.1% in the assay with HCT-15 colon; 7.08% (active) in the assay with HT29 colon; 30.8% with SNB-75 CNS; 43.1% in the assay with SNB-19 CNS; 13.5% in the assay on U251 CNS; 43.4% in the assay on PC-3 prostate. Further, the growth in the assay with UACC-62 melanoma is 46%; with LOX IMVI melanoma, 52.1%; with SK-MEL-28 melanoma it was 57.7%; in the assay on SK-MEL-2 melanoma it was 34.5%; with UO-31 renal it was 52.7%; with ACHN renal, 43.8%. The growth was 55.1% in the assay with CAKI-1 renal, 4.14% (active) in the assay on A498 renal, 4.81% (active) in the assay on CCRF-CEM leukemia and 4.74% (active) in the assay with MOLT-4 leukemia.
Regarding `CN1CCc2c(Sc3ccc(C(=O)NO)cc3)c3ccccc3n2C1`, the growth with HCT-15 colon was 75.6%; with HT29 colon, 48.9%; in the assay with SNB-75 CNS, 25.8%; with SNB-19 CNS, 53.4%; in the assay on U251 CNS, 23.8%; with PC-3 prostate, 20.8%. Besides, the growth is 38.9% in the assay with UACC-62 melanoma; 11.6% with LOX IMVI melanoma; 14.7% with SK-MEL-28 melanoma; 39.6% in the assay on SK-MEL-2 melanoma; 59.4% in the assay on SN12C renal; 62.8% with UO-31 renal. Besides, the growth in the assay with ACHN renal is 64.6%; with CAKI-1 renal, 78.8%; in the assay with A498 renal, 28.6%; in the assay on CCRF-CEM leukemia it was 3.13% (active); in the assay on MOLT-4 leukemia, 6.7% (active).
In the case of `COc1cc2nc(N3CCC[C@H](NC4=CC(=O)c5ccccc5C4=O)C3)nc(N)c2cc1OC`, the growth in the assay on HCT-15 colon was -63.5% (active); in the assay on HT29 colon it was -69.1% (active); in the assay with SNB-75 CNS, -83.5% (active); with SNB-19 CNS it was -74.7% (active); in the assay on U251 CNS, -90.2% (active); in the assay with PC-3 prostate, 54.5%. Further, the growth in the assay with UACC-62 melanoma was -87.9% (active); with LOX IMVI melanoma it was -82.9% (active); in the assay with SK-MEL-28 melanoma, -85.2% (active); in the assay on SN12C renal it was 65.4%; in the assay on UO-31 renal, -76.1% (active); with TK-10 renal, -72.6% (active). Also, the growth in the assay with ACHN renal is -100% (active); in the assay with CAKI-1 renal, -56.6% (active); with A498 renal, 93%; with CCRF-CEM leukemia it was -23.5% (active); with MOLT-4 leukemia, -41.3% (active).
For the compound `NC(=O)c1cc(Cl)ccc1NC(=O)COc1ccccc1`, the growth with HCT-15 colon is 33.3%; in the assay on HT29 colon, 17.6%; with SNB-75 CNS it was 36.5%; with SNB-19 CNS it was 64.7%; in the assay with U251 CNS, 39.7%; in the assay with PC-3 prostate it was 47.3%. Also, the growth is 56.7% in the assay with UACC-62 melanoma; 59.4% with LOX IMVI melanoma; 69.3% in the assay with SK-MEL-28 melanoma; 49.7% in the assay with SK-MEL-2 melanoma; 58.3% with UO-31 renal; 58.4% with ACHN renal. The figures for the growth in the assay on A498 renal, with CCRF-CEM leukemia and with MOLT-4 leukemia were 83.5%, 23.2% and 34.7%, respectively.
As to `Cn1c2ccccc2c2nn(Cc3ccccc3)c(=O)nc21`, the growth with HCT-15 colon is 94.6%; in the assay on HT29 colon it was 112%; in the assay on SNB-75 CNS, 77%; in the assay with SNB-19 CNS, 106%; with U251 CNS it was 106%; in the assay on PC-3 prostate, 99.4%. Further, the growth was 108% with UACC-62 melanoma; 102% in the assay on LOX IMVI melanoma; 126% with SK-MEL-28 melanoma; 103% in the assay on SK-MEL-2 melanoma; 107% in the assay on SN12C renal; 75.1% with UO-31 renal. Moreover, the growth with ACHN renal is 88.5%; in the assay with CAKI-1 renal, 94.7%; with A498 renal it was 104%; in the assay on CCRF-CEM leukemia, 102%; with MOLT-4 leukemia, 105%.
With `Cc1cc(=O)[nH]n1-c1cc(Cl)ccc1N`, the growth is 92.4% in the assay with HCT-15 colon; 102% in the assay on HT29 colon; 88.4% in the assay on SNB-75 CNS; 112% in the assay on SNB-19 CNS; 108% with U251 CNS; 112% with SK-MEL-5 melanoma. In addition, the growth in the assay with LOX IMVI melanoma is 94.7%; in the assay with SK-MEL-28 melanoma, 115%; in the assay on EKVX NSCLC, 117%; in the assay on SN12C renal it was 110%; in the assay with UO-31 renal it was 89.3%; with TK-10 renal, 98.1%. Also, the values for the growth in the assay with ACHN renal, in the assay with A498 renal and in the assay with MOLT-4 leukemia were 100%, 120% and 112%, respectively.
For the compound `Cc1ccc(S(=O)(=O)N2CCc3ccc(O)c4c3C2Cc2cc(Cl)ccc2-4)cc1` (stereo not given), the growth is 48.4% in the assay with HCT-15 colon; 103% in the assay with HT29 colon; 48.7% in the assay on SNB-75 CNS; 83.9% in the assay on SNB-19 CNS; 30.2% in the assay with U251 CNS; 52.8% in the assay on SK-MEL-5 melanoma. The growth in the assay on UACC-62 melanoma was 57%; in the assay on LOX IMVI melanoma it was 68.9%; in the assay with SK-MEL-28 melanoma, 56.6%; in the assay on EKVX NSCLC it was 99.6%; in the assay on SN12C renal, 91.9%; in the assay with UO-31 renal it was 48.8%. Moreover, the growth was 69.1% in the assay with TK-10 renal; 57.1% in the assay on ACHN renal; 56.1% in the assay on CAKI-1 renal; 47.5% in the assay with A498 renal; 94% in the assay with CCRF-CEM leukemia; 74.4% in the assay on MOLT-4 leukemia.
